Compounds with a hit are over-represented: about 2.2% of the library has one in this group of screens.
MmCpn inh: Inhibitors of TCP-1 ring complex (TRiC) of Methanococcus maripaludis (MmCpn): qHTS. purified Mm-Cpn ATPase, ADP Transcreener TR-FRET. AID 504842, 2011. Chaperonin Mm-Cpn (Methanococcus maripaludis). Potency, µM (top dose mostly 76.9 µM), without a hit: top-dose activity, negative = inhibition, most hits filed as inhibitors. hit rate 0.031% among 330,000; also: potency is read from the fitted curve at half-maximal effect; % is scaled to controls: 0 for no effect and ±100 for the full control effect; nearly all actives have a fitted effect of over 80% in size
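Eu-cryptate anti-ADP/ADP-d2 competition gives a ratio inversely related to ADP. Enzyme at 25 nM was pre-exposed to compound for 10 min, then given 10 uM ATP for 30 min, 37°C throughout.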
GLP1R cytotox: qHTS of GLP-1 Receptor Inverse Agonists: Cytotox Screen | HEK293 cAMP-luciferase reporter cells, luminescence, 24 h | Potency, µM (series often up to 38.3 µM), inactives show at the highest dose activity change, negative = inhibition, hits mostly inhibitors | hit rate 0.13% among 410,000;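 also: loss of luciferase light is scored as toxicity; potency is read from the fitted curve at half-maximal effect; % is scaled to controls: 0 for no effect and ±100 for the full control effect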
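Seeding density was 200 cells/uL; after overnight-length (12 h) culture, 23 nL compounds went on for 24 h at 37 °C. Readout used a luciferase detection reagent, luminescence taken after 12 min at room temperature.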
uPA surface inh: qHTS for Inhibitors of Cell Surface uPA Generation. cell surface uPA generation assay, qHTS. hit rate 0.31% among 330,000. Potency, µM (series often up to 38.3 µM), without a hit: at the highest dose activity change, negative = inhibition, hits mostly inhibitors; active = well fitted inhibition curve with a large enough effect; inconclusive = small, poorly fitted or top-dose-only effect; inactive = no such curve, though single readings can be large or run the other way; tested in mouse RAW 264.7 cells; also: potency is read from the fitted curve at half-maximal effect; % is scaled to controls: 0 for no effect and ±100 for the full control effect; nearly all actives have a fitted effect of over 55% in size
CCT modulator: High-Throughput Screening for Modulators of Cytosolic Chaperonin Activity; activity change, % (concentration not given with the values), hits read low; purified chaperonin ATPase assay, HTRF ADP detection, 30 min; AID 651819, 2012; hit rate 0.3% among 360,000; in the data active = activity change below about -30%; also: % is scaled to controls: 0 for no effect and ±100 for the full control effect
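TRiC at 40 or 20 nM final (batch-dependent) in 30 mM Tris pH 7.4, 100 mM KCl, 5 mM MgCl2, 1 mM DTT, with compound at single 76 uM and 10 uM ATP, 30 min at 37 deg C. ADP detected by HTRF Transcreener, 665/615 ratio.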
GLP-1R agonist: qHTS of GLP-1 Receptor Agonists; HEK293 GLP-1R CRE-luciferase, luminescence, 4-6 h; cells express a hypersensitive GLP-1R form; hit rate 0.007% among 380,000; Glucagon-like peptide 1 receptor (Homo sapiens), P43220; AID 624172, 2012; Potency, µM (top dose mostly 45.6 µM), without a hit: top-dose activation, actives largely listed as activators; also: potency is read from the fitted curve at half-maximal effect; % of control where 0% means no effect
Target sequence (P43220 whole entry, looked up): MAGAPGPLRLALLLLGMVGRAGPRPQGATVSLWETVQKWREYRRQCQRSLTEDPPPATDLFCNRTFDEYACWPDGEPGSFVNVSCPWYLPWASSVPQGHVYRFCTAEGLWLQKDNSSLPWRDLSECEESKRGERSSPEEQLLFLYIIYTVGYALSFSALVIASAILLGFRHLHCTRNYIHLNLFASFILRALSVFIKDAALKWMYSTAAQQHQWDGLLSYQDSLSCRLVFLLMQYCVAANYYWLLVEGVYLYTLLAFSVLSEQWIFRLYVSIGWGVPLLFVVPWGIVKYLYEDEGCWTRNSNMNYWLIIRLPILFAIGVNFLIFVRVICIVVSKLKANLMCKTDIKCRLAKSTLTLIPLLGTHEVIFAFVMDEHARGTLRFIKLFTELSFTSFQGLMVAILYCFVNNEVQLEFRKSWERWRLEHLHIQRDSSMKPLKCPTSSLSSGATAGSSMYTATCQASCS
GLP-1R inv ag: qHTS of GLP-1 Receptor Inverse Agonists (Inhibition Mode); HEK293 GLP-1R CRE-luciferase, luminescence, 24 h; GLP-1R form is constitutively active; Potency, µM (series often up to 38.3 µM), for inactives: at the highest dose activity change, negative = inhibition, actives largely listed as inhibitors; hit rate 1.6% among 410,000; AID 624417, 2012; also: potency is read from the fitted curve at half-maximal effect; % is scaled to controls: 0 for no effect and ±100 for the full control effect; nearly all actives have a fitted effect of over 55% in size
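Readout was luciferase luminescence, measured 12 min after detection reagent at room temperature. Beforehand, GLP-1R reporter HEK293 cells had sat 12 h, then received compounds for 24 hr at 37 deg C.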
* hit, by the source's call; ? = inconclusive; / = no result shown; [ ] = dose if it differs, or a comment. Unless noted, calls follow the shape of the dose curve; as a rule, active = well fitted curve in the direction sought with a large enough effect; inconclusive = small, poorly fitted or top-dose-only effect, or another doubt; inactive = no such curve, though single readings can be large; an effect the other way counts as inactive or inconclusive.

SMILES	MmCpn inh	GLP1R cytotox	uPA surface inh	CCT modulator	GLP-1R agonist	GLP-1R inv ag
CCn1cc(CN2CCC(C(=O)Nc3ccc(Oc4cccnc4)cc3)CC2)c(C)n1	-0.5%	11.4%	2.6%	-3.8	-1.7%	?
NC(=O)CCCn1c(C(=O)c2ccc(Cl)cc2)c2ccc([N+](=O)[O-])cc2[n+]1[O-]	0.2%	-19.3%	1.41µM*	-2.9	8.8%	-1.0%
Cc1ccc(-c2cc(C(=O)Nc3ccc(S(=O)(=O)N4CC(C)OC(C)C4)cc3)[nH]n2)c(O)c1 (centres undefined)	1.6%	-13.3%	-0.5%	0.5	5.7%	1.12µM*
CCN1C(=O)[C@H]2[C@@H](c3ccc(-c4ccc(Cl)c(Cl)c4)c(OC)c3)N[C@@](Cc3ccccc3)(C(=O)OC)[C@H]2C1=O	-2.4%	4.6%	6.8%	-58.1*	0.4%	?
Cc1ccc(N2CC(NC(=O)Cc3cccs3)CC2=O)cc1C (centres undefined)	/	3.4%	/	/	/	13.6%
O=C(C[C@H]1C(=O)N(CCc2ccccc2)C[C@@H]1Cc1ccccc1)Nc1ccc(Br)cc1	/	-24.3%	/	0.0	-5.9%	7.94µM*
CC1CCN(C(=O)CSc2c(C(C)C)cnc3c2c(=O)n(C)c(=O)n3C)CC1	/	-18.8%	/	/	/	?
Cc1ccc(NC(=O)CCCN2C(=O)COc3ccc(C)cc32)c(Cl)c1	/	-0.6%	/	/	/	-24.1%
CCOC(=O)COc1cccc2c(=O)n(CC(=O)NCc3ccccc3)ccc12	-3.0%	12.0%	0.199µM*	-0.8	22.0%	-45.0%
CCCS(=O)(=O)c1nc(S(=O)(=O)c2ccc(C)cc2)c(N2CCCC(C)C2)s1 (centres undefined)	0.3%	-4.0%	-0.7%	0.4	0.3%	12.6µM*
CCOC(=O)c1cc(-c2ccccc2)n(-c2cccc(C(=O)Nc3cccc(C(C)=O)c3)c2)c1C	/	-25.7%	/	/	/	5.62µM*
COc1ccc(C(CCNCc2ccccc2)c2ccc(F)cc2)cc1 (centres undefined)	0.4%	-14.1%	-1.3%	-0.9	-8.8%	?
CNC[C@@H]1CC[C@@H](N)[C@@H](O[C@H]2[C@H](O)[C@@H](O[C@H]3OC[C@](C)(O)[C@H](NC)[C@H]3O)[C@H](N)C[C@@H]2N)O1	/	/	/	/	22.1%	/
Cc1nc2nncn2c(NCc2ccc(Cl)cc2)c1C	/	1.1%	/	/	/	-27.8%
CC(C)CCNC(=O)c1cn(CC(C)C)c(=O)c2c1c1ccccc1n2C	0.1%	-9.9%	3.2%	-41.1*	-5.9%	-6.3%
COc1ccc(N2CCN(C(=S)NC(=O)c3cccs3)CC2)c([N+](=O)[O-])c1	1.4%	?	-9.4%	-2.4	9.1%	?
CC1=CC(=C2C(=O)c3ccccc3C2=O)C=C(C)N1C	-2.3%	-6.5%	-10.7%	1.3	5.1%	0.5%
COc1ccccc1N(C)S(=O)(=O)c1ccc(C(=O)Nc2cccc(Br)c2)cc1	-7.3%	-20.7%	-15.1%	-2.5	5.3%	?
CCOC(=O)c1ccc(NC(=S)Nc2ccc(Cl)cn2)cc1	-0.9%	-1.4%	-11.8%	1.7	-6.0%	-8.0%
CC(C)N1CC(C(=O)Nc2cc(Cl)cc(Cl)c2)CC1=O (centres undefined)	0.4%	-3.5%	7.08µM*	-12.2	-5.1%	-21.9%
CCN(CC)CCNC(=O)CCc1c(C)nc2c(c(C)nn2-c2ccc(C)cc2)c1C	-2.5%	?	?	-0.8	-0.2%	1.58µM*
O=C(NC12CC3CC(CC(C3)C1)C2)c1cc(F)c(F)cc1Cl	-1.1%	-0.6%	-1.2%	0.0	-3.0%	10µM*
CCCCN1CC(COCc2ccccc2)Oc2cccc(Oc3ccccc3)c2S1(=O)=O (centres undefined)	/	13.1%	4.7%	0.5	-0.1%	?
CCOC(=O)c1ccc(N/C(=N\S(=O)(=O)c2ccccc2C)c2ccccc2)cc1	-1.0%	-16.8%	10.9%	-6.9	-0.9%	?

Compound activity (PubChem)
